Measured values taken from PubChem BioAssay (NCATS).
Results filed as inconclusive are left out. Calls of active or inactive are those of the source. Calls follow the shape of the dose curve; as a rule, active = well fitted cell-killing curve with a large enough effect; inconclusive = small, poorly fitted or top-dose-only effect; inactive = flat fitted curve, though single readings scatter.

Columns and labels:
[1] = Cell Viability - LYMP2-015 (AID 971); also: nearly all actives have a fitted effect of over 55% in size
How it was run: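 Human lymphoblastoid cells (2500/well) in complete medium were preincubated 5 hr at 37 C, then compound-treated 24 hr at 37 C. Intracellular ATP was read by CellTiter-Glo luminescence after 30 min at room temperature; AC50 came from Hill-equation concentration-response fits.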

[2] = Cell Viability - LYMP2-017 (AID 972); also: series mostly up to about 92 µM; nearly all actives have a fitted effect of over 55% in size
How it was run: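 Human lymphoblastoid cells (2500/well) were seeded in complete medium, held 5 hr at 37 C, then exposed to compounds for 24 hr at 37 C. Intracellular ATP was read by CellTiter-Glo luminescence after 30 min at room temperature, with AC50 values from Hill-equation fits.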

[3] = Cell Viability - LYMP2-019 (AID 973); also: nearly all actives have a fitted effect of over 55% in size
How it was run: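 Human lymphoblastoid cells were seeded at 2500 cells/well, preincubated 5 hr at 37 C, then exposed to compounds for 24 hr at 37 C in complete medium. Intracellular ATP was measured by CellTiter-Glo luminescence; AC50 from Hill fits.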

[4] = Cell Viability - LYMP2-021 (AID 974);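 also: compound exposure lasts 24 hours at 37 °C; nearly all actives have a fitted effect of over 55% in size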
How it was run: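 Human lymphoblastoid cells (2500/well) were preincubated 5 hr at 37 C, then exposed to compounds for 24 hr at 37 C in complete medium. Intracellular ATP was read by CellTiter-Glo luminescence; AC50 came from Hill-equation fits of concentration-response data.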

[5] = Cell Viability - LYMP2-023 (AID 975)
How it was run: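 Human lymphoblastoid cells (2500/well) were preincubated 5 hr at 37 C, then exposed to compounds for 24 hr at 37 C in complete medium. Cellular ATP was read by CellTiter-Glo luminescence, and AC50 came from Hill-equation fits.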

[6] = Cell Viability - LYMP2-025 (AID 976); also: series mostly up to about 92 µM
How it was run: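 Human lymphoblastoid LYMP2-025 cells (2500/well) were pre-incubated 5 hr at 37 C, then treated with compounds for 24 hr at 37 C in complete medium. Viability was read as intracellular ATP by CellTiter-Glo luminescence; AC50 from Hill fits.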

[7] = Cell Viability - LYMP2-002 (AID 977); also: series mostly up to about 92 µM
How it was run: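 Cytotoxicity is scored as concentration-dependent loss of cellular ATP in a human lymphoblastoid line after 24 hr compound treatment at 37 C. AC50 is obtained by modelling concentration-response data with the Hill equation.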

[8] = Cell Viability - LYMP2-006 (AID 978); also: series mostly up to about 92 µM; nearly all actives have a fitted effect of over 60% in size
How it was run: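 Potency values are Hill-fit AC50s for decreases in intracellular ATP (CellTiter-Glo luminescence). LYMP2-006 lymphoblastoid cells, 2500 per well, were exposed to compound in complete culture medium for 24 hr at 37 C.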

[9] = Cell Viability - LYMP2-007 (AID 979);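 also: cells exposed to compound for 24 h before reading; nearly all actives have a fitted effect of over 60% in size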
How it was run: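 Human lymphoblastoid cells (2500/well) were plated in complete medium, incubated 5 hr at 37 C, then exposed to compounds for 24 hr at 37 C. Intracellular ATP was read by CellTiter-Glo luminescence after 30 min at room temperature; AC50 from Hill fits.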

[10] = Cell Viability - LYMP2-008 (AID 980); also: nearly all actives have a fitted effect of over 60% in size
How it was run: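 Human lymphoblastoid cells (2500/well) were plated, held 5 hr at 37 C, then exposed to compounds for 24 hr at 37 C in complete medium. Intracellular ATP was read by CellTiter-Glo luminescence; AC50 from Hill-fitted concentration-response.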

[11] = Cell Viability - LYMP2-010 (AID 981); also: nearly all actives have a fitted effect of over 55% in size
How it was run: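 Human lymphoblastoid LYMP2-010 cells (2500/well) were preincubated 5 hr at 37 C, then exposed to compounds for 24 hr at 37 C in complete medium. Intracellular ATP was measured by CellTiter-Glo luminescence after 30 min at room temperature; AC50 from Hill-fitted concentration-response.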

[12] = Cell Viability - LYMP2-012 (AID 982)
[13] = Cell Viability - LYMP2-014 (AID 983); also: series mostly up to about 92 µM; nearly all actives have a fitted effect of over 50% in size
How it was run: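 Human lymphoblastoid cells (2500/well) were pre-incubated 5 hr at 37 C, then exposed to compounds in complete medium for 24 hr at 37 C. Intracellular ATP was read by CellTiter-Glo luminescence after 30 min at room temperature; AC50 from Hill fits.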

[14] = Cell Viability - LYMP2-016 (AID 984); also: nearly all actives have a fitted effect of over 55% in size
How it was run: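 Cytotoxicity was scored by luminescent ATP content (CellTiter-Glo) after 24 h compound exposure at 37 C of a human lymphoblastoid line at 2500 cells/well. Concentration-response data were fitted to the Hill equation for AC50.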

[15] = Cell Viability - LYMP2-018 (AID 985);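 also: compound exposure lasted 24 hr at 37 °C; nearly all actives have a fitted effect of over 50% in size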
How it was run: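 Human lymphoblastoid cells (2500/well) were pre-incubated 5 hr at 37 C, then exposed to compounds for 24 hr at 37 C in complete medium. Viability was read as intracellular ATP by CellTiter-Glo luminescence; AC50 values came from Hill-equation fits.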

[16] = Cell Viability - LYMP2-020 (AID 986)
How it was run: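 Human lymphoblastoid cells, 2500/well, were pre-incubated 5 hr at 37 C, then exposed to compounds for 24 hr at 37 C in complete medium. Intracellular ATP was read by CellTiter-Glo luminescence, and AC50 was derived by Hill fitting of concentration-response data.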

[17] = Cell Viability - LYMP2-022 (AID 987); also: nearly all actives have a fitted effect of over 55% in size
How it was run: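 Human lymphoblastoid cells, 2500/well, preincubated 5 hr at 37 C, then exposed to compounds over a concentration range for 24 hr at 37 C in complete medium. Viability read as intracellular ATP by CellTiter-Glo luminescence after 30 min at room temperature; AC50 from Hill fits.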

[18] = Cell Viability - LYMP2-024 (AID 988); also: nearly all actives have a fitted effect of over 60% in size
How it was run: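 Human lymphoblastoid cells (2500/well) in complete medium were preincubated 5 hr at 37 C, then exposed to compounds for 24 hr at 37 C. Intracellular ATP was read by CellTiter-Glo luminescence; AC50 from Hill-equation fits of concentration-response data.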

[19] = Cell Viability - LYMP2-026 (AID 989); also: nearly all actives have a fitted effect of over 50% in size
How it was run: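 Human lymphoblastoid cells (2500/well) in complete medium were preincubated 5 hr at 37 C, then exposed to compounds for 24 hr at 37 C. Cellular ATP was read by CellTiter-Glo luminescence; AC50 from Hill-equation fits of concentration-response data.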

[20] = Cell Viability - LYMP1-002 - Assay at 24 hr (AID 993)
How it was run: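 Human lymphoblastoid LYMP1-002 cells, 2500/well in complete medium, were treated with compounds for 24 h at 37 C; intracellular ATP was read by CellTiter-Glo luminescence. AC50 values came from Hill-equation fits of qHTS concentration-response data.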

Measured: outcome

C=CC(C)(O)CCC=C(C)C (stereo not given)
inactive: [1] | [2] | [3] | [4] | [5] | [6] | [7] | [8] | [9] | [10] | [11] | [12] | [13] | [14] | [15] | [16] | [17] | [18] | [19] | [20]
